Measurements from PubChem BioAssay (NCI).
The panel holds about 83,000 compounds, 20% with a hit somewhere; the sample as a whole holds those more often.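 Results are percent growth after 48 hours of single-concentration exposure. 100 means growth as in untreated cells, lower positive values show inhibition; negative values down to -100 show cell death.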 The source made the active and inactive calls. Rule for the calls: active = growth percent below 10; inactive = the rest.

Tested on: SN12C renal
Assay: NCI-60 one-dose screen, 48 h (100 = growth as untreated, 0 = no growth, -100 = all killed)
Details: 10 µM unless noted

| Compound | growth |
| --- | --- |
| Fc1c[c-]c(-c2ccccn2)c(F)c1.Fc1c[c-]c(-c2ccccn2)c(F)c1.[Cl][Pt+].[Cl][Pt+].c1ccc([PH+](C[PH+](c2ccccc2)c2ccccc2)c2ccccc2)cc1 | 5.5% (active) |
| O=C(NCc1cccnc1)c1ccc([N+](=O)[O-])o1 | -53.4% (active) |
| COc1ccc(NS(=O)(=O)c2ccc(-c3cnc(C4CC4)o3)cc2)cc1 | 81.5% (inactive) |
| NC1=NC(c2ccccc2OS(=O)(=O)c2ccc(Br)cc2)n2c(nc3ccccc32)N1 (centres undefined) | 87.7% (inactive) |
| O=C(Nc1ccccc1)Oc1cccc2cccnc12 | 94.9% (inactive) |
| CCC12CCC3c4ccc(O)cc4CCC3C1CC(O)C2O (centres undefined) | 82.5% (inactive) |
| Cc1ccc(S(=O)(=O)N2CCc3ccc(O)c4c3C2Cc2ccc3c(c2-4)OCO3)cc1 (centres undefined) | 39.5% (inactive) |
| COC(=O)c1c2c(c(C)[n+]([O-])c1C)C(=O)C=C(NCc1cccc(OC)c1)C2=O | -93.4% (active) |
| O=C(c1cnn2c1NC(c1ccc(F)cc1)C2)N1CCCCC1 (centres undefined) | 104% (inactive) |
| O=C1NC(=O)C2(CCCC2C(=O)O)N1 (centres undefined) | 99.6% (inactive) |
| CON=C1C[C@]2(C[C@@H]3C[C@@H](C/C=C(\C)C[C@@H](C)/C=C/C=C4\CO[C@@H]5[C@H](O)C(C)=C[C@@H](C(=O)O3)[C@]45O)O2)O[C@H](/C(C)=C/C(C)C)[C@H]1C | 55% (inactive) |
| COc1cc(/C=C/C(=O)C(=Cc2ccc(F)c(F)c2)C(=O)/C=C/c2ccc(O)c(OC)c2)ccc1O | 31.2% (inactive) |
| CCOC(=O)c1[nH]c2cc(Cl)ccc2c1[C@@H](C(=O)NC(C)(C)C)N(CC)C(=O)CCCCC#Cc1cccc2c1CN(C1CCC(=O)NC1=O)C2=O (some centres undefined) | 24.4% (inactive) |
| O=C1/C(=C/c2ccccc2F)CNC/C1=C\c1ccccc1F | -51.1% (active) |
| COc1cc(C2C3=C(COC3=O)N(CCO)c3cc4c(cc32)OCO4)cc(OC)c1O (centres undefined) | 52.7% (inactive) |
| COc1ccccc1CNCCCCCCCCCCCCN1C(=O)c2ccc3c4c(ccc(c24)C1=O)C(=O)N(CCCCCCCCCCCCNCc1ccccc1OC)C3=O | 74.1% (inactive) |
| CC(C)NCC(O)COc1ccc(CCOCC2CC2)cc1 (centres undefined) | 96.9% (inactive) |
| Clc1ccc(C2=NN(c3ccccc3)[C@H](c3cn(-c4ccccc4)nc3-c3ccccc3)C2)cc1 | 103% (inactive) |

Tested on: UO-31 renal
Assay: as above
Details: 10 µM unless noted

| Compound | growth |
| --- | --- |
| COc1ccc(S(=O)(=O)ON=C2C=C(C)C(=O)C(C)=C2)cc1 | 80.4% (inactive) |
| COCCOC1=C(Cl)C(=O)c2ccccc2C1=O | -20.2% (active) |
| O=C1C(OCCOc2ccccc2)=C(OCCOc2ccccc2)C(=O)c2ccccc21 | 46.9% (inactive) |
| N#Cc1c(O)c2c(c(O)c1C#N)C(=O)c1ccccc1C2=O | 68.3% (inactive) |
| COc1cc(/C=C/C(=O)CC(=O)/C=C/c2cc(Br)c(OC)c(OC)c2)cc(Br)c1OC | 87.9% (inactive) |
| CCN1CCN(c2ccc(Nc3ncc4ccc5ncn(C(C)C)c5c4n3)nc2)CC1 | -5.17% (active) |
| Nc1nc2c(s1)CCc1c-2c(Br)n(Cc2ccccc2)c1Br | 72.9% (inactive) |
| O=c1onc(-c2ccccc2)c2ccccc12 | 97.8% (inactive) |
| CCCCCn1c(=N)n(CC(O)COc2cccc(C)c2)c2ccccc21 (centres undefined) | 0.645% (active) |
| COc1ccc(-c2nn(-c3ccc(NC(=O)c4ccc(Cl)c(Cl)c4)cc3)cc2-c2ccncc2)cc1Cl | 2.82% (active) |
| CCC(C)Oc1cc(/C=N/NC(=O)c2cnn3c2NC(c2ccccc2)C3)ccc1OC (centres undefined) | 53.8% (inactive) |
| COc1cccc(OC)c1OC(=O)c1ccccc1 | 77.5% (inactive) |
| C=C[C@H]1C[C@@H]2C[C@@H]3[C@H]4C/C=C\C(=O)NCCCC5NC(=O)C(=C(O)/C=C/[C@@H]4CC(=O)[C@H]3[C@@H]2[C@H]1C)C5=O (some centres undefined) | -87.4% (active) |
| Cc1nc2ccc(Cl)cc2n1C | 102% (inactive) |
| Fc1c[c-]c(-c2ccccn2)c(F)c1.Fc1c[c-]c(-c2ccccn2)c(F)c1.[Cl][Pt+].[Cl][Pt+].c1ccc([PH+](C[PH+](c2ccccc2)c2ccccc2)c2ccccc2)cc1 | 75.9% (inactive) |
| O=C(NCc1cccnc1)c1ccc([N+](=O)[O-])o1 | 2.12% (active) |

| Compound | growth |
| --- | --- |
| COc1ccc(NS(=O)(=O)c2ccc(-c3cnc(C4CC4)o3)cc2)cc1 | 69.8% (inactive) |
| NC1=NC(c2ccccc2OS(=O)(=O)c2ccc(Br)cc2)n2c(nc3ccccc32)N1 (centres undefined) | 73.5% (inactive) |
| O=C(Nc1ccccc1)Oc1cccc2cccnc12 | 68.1% (inactive) |
| CCC12CCC3c4ccc(O)cc4CCC3C1CC(O)C2O (centres undefined) | 65.9% (inactive) |
| COC(=O)c1c2c(c(C)[n+]([O-])c1C)C(=O)C=C(NCc1cccc(OC)c1)C2=O | -62.5% (active) |
| O=C(c1cnn2c1NC(c1ccc(F)cc1)C2)N1CCCCC1 (centres undefined) | 89.8% (inactive) |
| O=C1NC(=O)C2(CCCC2C(=O)O)N1 (centres undefined) | 96.5% (inactive) |
| CON=C1C[C@]2(C[C@@H]3C[C@@H](C/C=C(\C)C[C@@H](C)/C=C/C=C4\CO[C@@H]5[C@H](O)C(C)=C[C@@H](C(=O)O3)[C@]45O)O2)O[C@H](/C(C)=C/C(C)C)[C@H]1C | 24% (inactive) |
| COc1cc(/C=C/C(=O)C(=Cc2ccc(F)c(F)c2)C(=O)/C=C/c2ccc(O)c(OC)c2)ccc1O | 53.2% (inactive) |
| O=C1/C(=C/c2ccccc2F)CNC/C1=C\c1ccccc1F | -89.6% (active) |
| COc1cc(C2C3=C(COC3=O)N(CCO)c3cc4c(cc32)OCO4)cc(OC)c1O (centres undefined) | 57.9% (inactive) |
| CCCCCCCC/C=C\CCCCCCCCOc1cccc(CC(=O)NCC[N+]2(C)CCOCC2)c1 | 82.1% (inactive) |
| COc1ccccc1CNCCCCCCCCCCCCN1C(=O)c2ccc3c4c(ccc(c24)C1=O)C(=O)N(CCCCCCCCCCCCNCc1ccccc1OC)C3=O | 109% (inactive) |
| CC(C)NCC(O)COc1ccc(CCOCC2CC2)cc1 (centres undefined) | 76.9% (inactive) |
| Clc1ccc(C2=NN(c3ccccc3)[C@H](c3cn(-c4ccccc4)nc3-c3ccccc3)C2)cc1 | 94.8% (inactive) |
